Assay outcomes deposited in PubChem by several laboratories.
A selection: hits, their analogues and other compounds. The true share with any hit is near 3.1%.
Anthrax LF prot – blocks Bacillus anthracis lethal factor protease; multiplex microsphere protease cleavage assay, LF; hit rate 0.12% among 360,000; P15917; AID 588501; inhibition, % at 10 µM; note: plate controls were buffer without enzyme for full effect and enzyme alone for no effect
Autofluor counter – counter-screen for toxin protease inhibitors: compound fluorescence; compound autofluorescence counterscreen, microsphere flow cytometry; hits give high values; fluorescence intensity (no concentration beside the values); hit rate 3.1% among 360,000; in the data active = fluorescence intensity above about 16000; inconclusive = no clear call, values can overlap the other calls
PriA SSB inh – inhibitors of Klebsiella pneumoniae PriA binding to SSB C-terminal tail; inhibition, % at 33 µM; AlphaScreen SSBct-PriA binding, biotinylated peptide; hit rate 0.6% among 430,000; AID 1272365; in the data active = inhibition mostly above about 37%, no sharp cut-off; inactive = mostly below about 20%;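 note: plate controls were negative control peptide for no effect and reference peptide for full effect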
BoNT A protease – inhibitors of Botulinum neurotoxin A light chain protease; multiplex microsphere protease substrate cleavage, flow cytometry; inhibition, % at 10 µM; hit rate 0.17% among 360,000; AID 588499; note: plate controls were buffer without enzyme for full effect and enzyme alone for no effect
BoNT-F LC inh – BoNT F light chain protease inhibition; hit rate 0.22% among 360,000; inhibition, % at 10 µM; Multiplex microsphere protease cleavage assay, flow cytometry; in the data active = inhibition above about 35%, passing the limit was not always enough; inconclusive = no clear call, values can overlap the other calls; note: plate controls were buffer without enzyme for full effect and enzyme alone for no effect
Numbers without * were called inactive; u = inconclusive; x = no result given. Cut-off read from the data, not from the text of the source, unless noted: active = inhibition above about 30%; inconclusive = no clear call, values can overlap the other calls; inactive = below that.

SMILES	Anthrax LF prot	Autofluor counter	PriA SSB inh	BoNT A protease	BoNT-F LC inh
O=C(NCc1ccco1)c1n[nH]nc1Nc1cccc(Cl)c1	x	x	-13.0	x	x
CC1CCCC(=CNc2ccccc2C(=O)O)C1=O (configuration not stated)	x	x	-14.1	x	x
CC1CCN(S(=O)(=O)c2cc(Br)cc(C(=O)NC3=NCCS3)c2)CC1	0.0	24164*	-0.8	-0.3	-6.6
C/C(=C/C(=O)NCc1ccccc1)C(=O)O	-6.0	22169*	-7.4	-0.1	2.4
CCC(CO)Nc1ncnc2c1cnn2-c1ccc(OC)cc1 (configuration not stated)	8.5	5111	115.4*	0.0	5.0
COCCNCc1ccccc1	0.1	24425*	-7.8	-2.7	-3.8
O=C(NC(=S)Nc1ccc2c(c1)OCCO2)c1ccccc1	-3.3	25451*	27.4	u	-7.2
COc1cc(COCC2CCN(C(=O)c3cccs3)CC2)cc(OC)c1	x	x	-4.0	x	x
CCN(CC)c1ccc(C=NNS(=O)(=O)c2ccc(C)c([N+](=O)[O-])c2)cc1	x	x	39.3*	x	x
COc1ccc(OC)c(Nc2nc(CC(=O)O)cs2)c1	x	x	-5.0	x	x
Cc1nc(C)n(CC(C)NC(=O)c2cccs2)n1 (configuration not stated)	x	x	-3.0	x	x
Cc1ccccc1NC(=O)NCCCN1CCCC1	-1.3	22559*	-8.3	u	0.6
Cc1ccc(SCC(=O)N2CC(=O)Nc3ccccc32)cc1	x	x	-11.0	x	x
COc1ccc(F)cc1S(=O)(=O)NC1CCCC1	-0.4	20620*	-5.7	-1.8	-1.7
Cc1ccc(/C=C/S(=O)(=O)NCC(C)(O)c2ccc3c(c2)OCO3)cc1 (configuration not stated)	x	x	6.0	x	x
Cc1ccc(S(=O)(=O)N2C(=O)CCC2C(=O)N2CCCCC2)cc1 (configuration not stated)	-17.5	4194	-6.0	-0.4	u
COc1ccc(Cl)cc1N(CC(=O)Nc1ccccc1SC)S(C)(=O)=O	1.5	19767*	4.7	u	-0.3
CCn1c(=O)cc(OCC(=O)NC2CCCCC2)c2ccccc21	-0.4	16641*	0.4	-1.5	-3.1
O=C1CSC(=Nc2ccccc2C(F)(F)F)N1	x	x	8.0	x	x
COc1ccc(SCC2CCN(C(=O)c3cccc4ccccc34)CC2)cc1	x	x	23.0	x	x
COc1ccc(NC(=O)Cc2c[nH]c3ccccc23)cc1S(=O)(=O)N1CCCCC1	0.5	10190	9.1	3.1	17.2
COc1cc(OC)c2ccc(=O)oc2c1C(CCN1CCN(c2ccccc2)CC1)c1ccc(N(C)C)cc1 (configuration not stated)	5.8	3846	55.4*	-0.3	-2.4
CCCCCc1cc(=O)oc2c(C(CCN3CCCC(C)C3)c3ccc4c(c3)OCO4)c(OC)cc(OC)c12 (configuration not stated)	-12.1	3605	30.6	-0.1	-15.4
COc1ccc(N2CCN(c3oc(-c4ccc(OC)c(OC)c4)nc3C#N)CC2)cc1	-10.2	2902	-6.8	-0.9	-4.0
O=C(O)c1cc(N2C(=O)C3C4C=CC(C4)C3C2=O)ccc1NCc1cccnc1 (configuration not stated)	-1.9	23049*	-6.0	0.5	-0.6
SMILES	Anthrax LF prot	Autofluor counter	PriA SSB inh	BoNT A protease	BoNT-F LC inh
CN(C)C=Nc1nonc1-c1ccccc1	-8.4	6004	-1.3	-0.8	0.8
Cc1cc([C@@H](O)CCNC(=O)c2ccc(OC(F)(F)F)cc2)c(C)o1	x	x	-3.0	x	x
CCOc1ccc(CCNC(=O)COC(=O)c2cccnc2OCC)cc1OCC	-2.2	16322*	-0.7	-0.6	0.5
O=C(O)CSc1cccnn1	x	x	-14.0	x	x
O=C(NCCc1ccc(F)cc1)c1cccc2c1C(=O)c1ccc(N3CCC(Cc4ccccc4)CC3)cc1S2(=O)=O	40.7*	8857	-15.8	22.0	30.5
COc1ccc(/C=C(/C(=O)Nc2ccccc2C(=O)N2CCCC2)c2ccccc2)cc1	0.2	22608*	5.1	0.1	1.3
CC(C)S(=O)(=O)c1ccc(Cc2nnc(NC(=O)C3=COCCO3)o2)cc1	x	x	-2.0	x	x
COc1ccc(NC(=O)CCC(=O)OCc2ccc(C(=O)Oc3ccc(Cl)cc3)cc2)cc1	-1.6	19988*	-11.2	-0.2	-0.9
c1ccc(Nc2nc(N3CCCC3)nc(N3CCCC3)n2)cc1	-5.2	20430*	-2.8	0.6	-1.0
CNc1nc(NN)nc(Nc2ccccc2)n1	-27.4	3485	104.9*	-4.1	-12.9
CCc1sc(C(=O)Nc2ccsc2C(=O)OC)cc1Br	-4.5	16369*	-7.3	-0.3	-4.1
CC1CCc2c(sc(NC(=O)CS(=O)(=O)c3ccccc3)c2C#N)C1 (configuration not stated)	x	x	3.0	x	x
COc1ccc(C(=O)CSc2nc(NC(C)=O)c(NC(=O)c3ccccc3)c(=O)[nH]2)cc1	x	x	-10.0	x	x
COc1ccccc1Oc1coc2c3c(ccc2c1=O)OCN(Cc1cccs1)C3	x	x	-15.0	x	x
COc1ccc(Sc2nnc(Cc3ccccc3)c3ccccc23)cc1	-2.6	8347	-4.1	-1.2	-10.3
O=C(Nc1cc(N2CCCC2)ncn1)C1c2ccccc2Oc2ccccc21	x	x	-10.0	x	x
CCOC(=O)N1CCN(C(=O)c2ccc(CS(=O)(=O)c3ccccc3OC)o2)CC1	-1.5	20166*	-7.8	u	5.9
C(=C\c1ccccc1)/CSc1nnc(-c2cccs2)n1-c1ccccc1	x	x	-3.0	x	x
COC1=C(Br)C(=O)c2ncccc2C1=O	-6.4	4047	40.7*	-0.1	-6.1
COCCOC(=O)c1c(C)oc2ccc(OC(=O)c3cccs3)cc12	3.1	22293*	-54.5	2.1	2.2
CCCCn1c(CN2CCN(c3cccc(Cl)c3)CC2)nc2c1c(=O)n(C)c(=O)n2C	-11.7	19625*	-10.9	6.1	7.4
COc1ccccc1OCC(=O)Nc1cc(C)nn1-c1nc2c(cnn2-c2ccc(F)cc2)c(=O)[nH]1	x	x	-8.0	x	x
O=C(CCc1csc2nc(-c3ccc(Cl)cc3)cn12)N1CCc2ccccc2C1	x	x	1.0	x	x
Cc1ccccc1-n1cnc2cc(NCc3cccs3)ccc21	-3.0	23047*	29.2	u	-8.4
O=C(NCCC(O)c1ccc2c(c1)OCO2)c1cc2ccccc2o1 (configuration not stated)	x	x	-11.0	x	x
CCCCCOC(=O)CCN1C(=O)/C(=C\c2ccco2)SC1=S	x	x	25.0	x	x
